The list is not random: actives were taken first. Their share in the collection is about 7.3%.
FMDV inh = foot and mouth disease virus antiviral activity | FMDV antiviral cell-based qHTS | Potency, µM (top dose mostly 57.9 µM), for inactives: at the highest dose activity change, negative = inhibition, hits mostly inhibitors | 1.2% of 410,000 active; calls by dose curve; tested in HEK293T cells; note: read-out not given here; potency is the fitted concentration of half-maximal effect; nearly all actives have a fitted effect of over 45% in size
VACV Venus inh = vaccinia inhibition (Venus reporter) | 0.46% of 330,000 active | Potency, µM (titrated, usually from 36.5 µM), for inactives: top-dose activity change, negative = inhibition, hits mostly inhibitors | AID 720580 | Vaccinia virus Venus reporter expression, fluorescence; calls by dose curve; tested in A549 cells; note: potency is the fitted concentration of half-maximal effect; nearly all actives have a fitted effect of over 30% in size
HCMV antiviral = blocks human cytomegalovirus replication; AID 1259415; HFF cells, HCMV-luciferase reporter, 72 h; active compounds read low; activity change, negative = inhibition, % at 57.5 µM; 4.5% of 410,000 active; in the data active = activity change below about -60%; inconclusive = no clear call, values can overlap the other calls; inactive = above about -39%
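HFF cells seeded 16 h at 37C, treated with compounds, infected with luciferase-reporter HCMV at MOI 1 PFU/cell; luciferase read at 72 h post infection, normalized to buffer-only and Salinomycin controls.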
HCV inh = blocks hepatitis C virus; Huh7.5.1 HCVcc-Cre infection, luciferase reporter, 44 h; Potency, µM (highest dose often 41.8 µM), for the others: top-dose activity change, negative = inhibition, most hits filed as inhibitors; 3.4% of 340,000 active; active = well fitted inhibition curve with a large enough effect; inconclusive = small, poorly fitted or top-dose-only effect, or another doubt; inactive = no such curve, though single readings can be large or run the other way; note: potency is the fitted concentration of half-maximal effect
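1,000 cells/well; 4 h culture; + compound; + HCVcc-Cre (~0.5 moi); 44 h; luciferase substrate, RT 15 min; read 15 sec.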
Vaccinia mCherry = inhibitors of vaccinia virus infection (mCherry reporter signal) | Vaccinia virus mCherry reporter infection, fluorescence | Potency, µM (doses to about 36.5 µM), for inactives: at the highest dose activity change, negative = inhibition, hits mostly inhibitors | 0.63% of 310,000 active | AID 720579; calls by dose curve; tested in A549 cells; note: potency is the fitted concentration of half-maximal effect; nearly all actives have a fitted effect of over 35% in size
The depositor's hits bear a star; i = inactive; ? = inconclusive; . = not tested or not shown; + = active, no number; [ ] = dose if it differs, or a comment. % is set by controls: 0 for no effect and ±100 for the full control effect.

SMILES	FMDV inh	VACV Venus inh	HCMV antiviral	HCV inh	Vaccinia mCherry
c1ccc(CNc2nc(NCc3ccccc3)c3sccc3n2)cc1	0%	-29%	-80*	.	-6%
Cc1ccc(NC(=O)C2CCN(S(C)(=O)=O)CC2)cc1Cl	-9%	.	27	1%	.
CN(C)S(=O)(=O)c1cccc(NC(=O)c2ccc(S(=O)(=O)N3CCCCC3)cc2)c1	-29%	-27%	-22	?	?
CC(C)Oc1ccccc1C1CC(=O)Nc2cc3c(cc21)OCO3 (configuration not stated)	?	.	-101*	11µM*	.
COc1ccc2cc(C(=O)C3CCCN(C(=O)CSc4nnc(C)o4)C3)ccc2c1 (configuration not stated)	-23%	-21%	-66*	?	i
CSc1ccc(S(=O)(=O)N2CCC(C(=O)N3CCc4ccccc4C3)CC2)cc1	0%	-10%	-7	-7%	-9%
O=C(NC(=S)Nc1ccc(CN2CCOCC2)cc1)c1ccc([N+](=O)[O-])cc1	?	.	32	9%	.
CCn1c(=O)c([N+](=O)[O-])c(NCCN(C)C)c2ccccc21	-10%	.	72	21%	.
CCC(C)Sc1ccc(-c2nc3cnccn3c2NC2CCCCC2)cc1 (configuration not stated)	?	?	12	?	-32%
CCCCC[C@H](C)N1C[C@H](COCc2ccccc2)Oc2cc(N3CC[C@H](O)C3)ccc2S1(=O)=O	18%	3%	-5	.	i
O=C(NCCNC(=O)c1ccccc1F)c1ccccn1	22%	-7%	8	11%	-14%
COc1cc(/C=C/C(=O)Nc2ccc(C)cc2)cc(OC)c1OC	-7%	-20%	-38	?	-33%
C[C@H](c1ccccc1)N1C[C@@H](COCc2ccccc2)Oc2cc(N3CC[C@H](O)C3)ccc2S1(=O)=O	9%	-5%	-76*	.	i
COc1ccc(C(=S)N2CCN(c3ccccc3C)CC2)cc1OC	19%	-29%	-9	-13%	-2%
CCn1c(=O)c([N+](=O)[O-])c(Cl)c2ccccc21	22µM*	0%	248	?	-4%
CCCn1c(=N)n(CC(=O)c2ccc([N+](=O)[O-])cc2)c2ccccc21	-8%	-16%	1	13µM*	-21%
C[C@H]1CNC(=O)c2c(C(=O)N[C@@H](Cc3c[nH]c4ccccc34)C(=O)OC(C)(C)C)ncn21	-17%	-6%	43	.	?
COc1ccc(CCN(C)CCc2ccc(OC)c(OC)c2)cc1OC	-18%	-7%	-7	-21%	-13%
Cc1cc2c(=O)n(C)c(SCC(=O)Nc3ccccc3)nc2s1	8%	-1%	-61*	-19%	4%
CC(=O)Nc1cccc(Nc2nc3ccccc3n3c(C)nnc23)c1	-12%	-5%	-25	.	-16%
CCOc1nc(Nc2ccc([N+](=O)[O-])cc2)nc(NC(C)(C)C)n1	-9%	-1%	50	?	-13%
Cc1nc(COc2ccc(C(=O)Nc3ccccc3N3CCOCC3)cc2)cs1	7%	-13%	6	11µM*	-9%
Cn1c(C(=O)NCC2CCCO2)cc2oc3ccccc3c21 (configuration not stated)	5%	-20%	33	?	.
CC(=O)O[C@H]1C(=O)[C@@]2(C)[C@H]([C@H](OC(=O)c3ccccc3)[C@]3(O)C[C@H](OC(=O)[C@H](O)C(NC(=O)c4ccccc4)c4ccccc4)C(C)=C1C3(C)C)[C@]1(OC(C)=O)CO[C@@H]1C[C@@H]2O (some centres not stated)	-29%	-25%	-83*	?	?
CCOP(=O)(OCC)c1cccc(O)c1	-13%	-2%	-65*	20%	-21%
SMILES	FMDV inh	VACV Venus inh	HCMV antiviral	HCV inh	Vaccinia mCherry
COCCNc1nc2c(c(=O)n(C)c(=O)n2C)n1Cc1cccc(C)c1	0%	.	-18	10µM*	.
C=CCn1c(=O)c(CCC(=O)Nc2ccc(N3CCOCC3)cc2)nc2cc(C(F)(F)F)ccc21	8%	-25%	-5	?	?
CCCCC(=O)N1CCN(c2nc3ccc(Br)cc3s2)CC1	-12%	-13%	-13	11µM*	-13%
O=C(Nc1cccc(S(=O)(=O)N2CCCCCC2)c1)c1cncc(Br)c1	?	-20%	-22	11µM*	?
COc1ccc2c(c1)sc1ncc(C(=O)NCc3cccc(Cl)c3)c(=O)n12	0%	-9%	6	.	3%
COC(=O)c1ccc(OC)c(CN2CCCN(Cc3ccc(C)cc3)S2(=O)=O)c1	4%	-1%	+	.	-2%
CCC(=O)N1CCN(c2ccccc2NC(=O)COc2cc(C)ccc2C(C)C)CC1	.	-25%	62	10µM*	-4%
Cc1cccc(NC(=O)CSc2nc3ccccc3c(=O)n2C)c1C	?	-24%	-68*	.	-10%
CN(C)CCCNC(=O)[C@@H]1[C@@H](CO)[C@@H]2Cn3c(cccc3=O)[C@H]1N2C(=O)Nc1cc(F)ccc1F	.	.	1	.	.
CC(Sc1nnc(Cc2ccccc2)o1)C(=O)Nc1ccccc1[N+](=O)[O-] (configuration not stated)	-4%	.	-34	6%	.
COc1ccc(Cn2cc(C(=O)c3ccc(OC)cc3)c(=O)c3cc4c(cc32)OCCO4)cc1	-12%	-6%	?	.	-9%
Cc1cc(CN2CCCC(C(=O)Nc3cccc(-n4cccn4)c3)C2)cc(C)c1O (configuration not stated)	?	-4%[7.34 µM]	-31	13µM*	-11%[7.34 µM]
Fc1ccccc1CNc1nc(NCC2CC2)nc2ccsc12	-39%	-14%	-87*	.	i
Nc1ccc(Nc2nc3ccccc3[nH]2)cc1	-14%	-6%	12	11%	-8%
COc1ccccc1CNc1nc(NCc2ccccc2F)c2sccc2n1	28µM*	-26%	.	.	-11%
CC(=O)c1ccc(OCC(=O)Nc2ccccc2N2CCCC2)cc1	-4%	-8%	-83*	-12%	-16%
COc1ccc(NC(=O)/C(Cl)=C(/Cl)S(=O)Cc2ccc(Cl)cc2)cn1 (configuration not stated)	8.9µM*	7.9µM*	-100*	7.9µM*	5.6µM*
COC(=O)C1=C(C)N(Cc2cccc(C(F)(F)F)c2)C(=NCc2ccc(C(F)(F)F)cc2)NC1c1ccc(F)cc1 (configuration not stated)	.	.	-101*	.	.
C=CCc1c(C)nc2c(OC)cccc2c1Cl	7%	-14%	-83*	?	-8%
COc1ccccc1CNc1nc(NCc2cccc(OC)c2OC)c2sccc2n1	40µM*	-13%	-83*	.	-10%
O=C(c1ccc(Cl)cc1)c1cn(Cc2ccccc2)c2cc3c(cc2c1=O)OCCO3	0%	?	-63*	.	?
CCOC(=O)[C@]12CCC=C1N(Cc1ccco1)C(=O)[C@H](CC(=O)NCC13CC4CC(CC(C4)C1)C3)C2	-18%	-5%	14	.	10%
Cc1nccc(-c2ccc(-n3cnc4ccccc43)cc2)n1	20%	-12%	?	?	i
Cc1ccc(CNC(=O)[C@H](C)N2C(=O)N3CCc4c([nH]c5ccccc45)[C@@]3(C)C2=O)cc1	?	-6%	4	?	-2%
O=C(NCc1ccc2c(c1)OCO2)c1nc(S(=O)(=O)Cc2ccccc2F)ncc1Cl	22µM*	.	-80*	1%	.
CCCCN(C(=O)c1ccc(S(=O)(=O)N(C)c2ccccc2)cc1)c1c(N)n(CCC)c(=O)[nH]c1=O	-14%	.	-9	19%	.

Screens (PubChem BioAssay)
